Assay results from PubChem BioAssay (NCATS).
Records with an inconclusive call do not appear. The source made the active and inactive calls. Unless noted, calls follow the shape of the dose curve; as a rule, active = well fitted curve in either direction with a large enough effect (not every such curve was filed as active); inconclusive = small, poorly fitted or top-dose-only effect, or another doubt; inactive = flat fitted curve, though single readings scatter.

How the values were obtained:
[1] = target: Lysosomal acid glucosylceramidase (Homo sapiens) (UniProt P04062); test: Glucocerebrosidase-p2 (AID 348; in the data active = potency below about 10 µM; also: potency is read from the fitted curve at half-maximal effect); conditions: purified GBA, blue fluorogenic substrate, 40 min
Lysosomal acid glucosylceramidase (Homo sapiens), sequence (P04062 whole entry, looked up): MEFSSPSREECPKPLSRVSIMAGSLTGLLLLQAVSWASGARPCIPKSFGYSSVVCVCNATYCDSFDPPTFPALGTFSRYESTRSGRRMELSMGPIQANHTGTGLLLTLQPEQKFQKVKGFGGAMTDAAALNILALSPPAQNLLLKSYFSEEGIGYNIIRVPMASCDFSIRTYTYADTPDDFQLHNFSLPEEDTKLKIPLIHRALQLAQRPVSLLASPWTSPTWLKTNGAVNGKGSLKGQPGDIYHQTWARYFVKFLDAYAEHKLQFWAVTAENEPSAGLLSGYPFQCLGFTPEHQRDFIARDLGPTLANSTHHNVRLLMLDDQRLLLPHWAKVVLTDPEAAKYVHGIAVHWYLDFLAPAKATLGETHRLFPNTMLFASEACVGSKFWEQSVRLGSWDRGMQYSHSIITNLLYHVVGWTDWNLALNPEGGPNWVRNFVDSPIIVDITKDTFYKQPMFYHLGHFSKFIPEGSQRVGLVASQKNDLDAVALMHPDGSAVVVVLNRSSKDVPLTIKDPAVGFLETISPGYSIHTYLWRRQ
In short: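 Compounds titrated from 0.6 nM upwards against 0.2 nM enzyme in pH 5.9 citric acid/KH2PO4, taurocholate, tween-20; blue fluorogenic substrate 80 uM, 40 min room temperature, stopped and read Ex 365/Em 440 for AC50.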

[2] = AP1 Signaling Pathway (AID 357); conditions: ME-180 AP-1-bla reporter, EGF-induced, beta-lactamase ratio, 5 h; at 7.69 µM (top of the series) unless noted;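 also: ME-180 reporter cells stimulated with EGF at its EC50 level; % is scaled to controls: 0 for no effect and ±100 for the full control effect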
In short: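 Beta-lactamase reporter under AP-1 response element, ME-180 background. Stimulus: EC50 EGF. Compound exposure 5 h, 37 °C. Detection: CCF4, 2.5 h RT, 460/530 nm. Values: AC50 from titration.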

[3] = NFAT Signaling Pathway (AID 444); conditions: Jurkat NFAT-bla M1, carbachol, beta-lactamase ratio, 5 h; at 7.69 µM (top of the series) unless noted;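 also: carbachol stimulus at about its EC50 of 1 µM final; % is scaled to controls: 0 for no effect and ±100 for the full control effect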
In short: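 Jurkat cells carrying an NFAT-driven β-lactamase reporter and co-transfected muscarinic M1 receptor were treated with compound plus carbachol (1 uM final, an EC50 level) for 5 h at 37 °C. CCF4 loading followed for 1 h at RT; 460/530 nm ratio gave %activity.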

[4] = Stat Signaling Pathway (AID 446); conditions: ME-180 SIE beta-lactamase reporter, IL-6 stimulated, 5 h; at 7.69 µM (top of the series) unless noted;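 also: ME-180 cervical cancer cells given 40 pM IL-6 alongside compound; SIE-controlled beta-lactamase reporter measured as 460/530 nm FRET emission ratio; % is scaled to controls: 0 for no effect and ±100 for the full control effect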
In short: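 Screening format detects activators and inhibitors alike: ME-180 SIE-bla cells stimulated at 40 pM IL-6 for 5 hrs with compound, then dual-emission beta-lactamase read at 405 nm excitation.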

[5] = target: Glucocorticoid receptor (Homo sapiens) (UniProt P04150); test: GR-EFC Redistribution (AID 451; calls by dose curve; also: potency is read from the fitted curve at half-maximal effect); conditions: CHO-K1 GR-EFC translocation, beta-gal luminescence, 2 h
Glucocorticoid receptor (Homo sapiens), sequence (P04150 whole entry, looked up, the tested form may be a part): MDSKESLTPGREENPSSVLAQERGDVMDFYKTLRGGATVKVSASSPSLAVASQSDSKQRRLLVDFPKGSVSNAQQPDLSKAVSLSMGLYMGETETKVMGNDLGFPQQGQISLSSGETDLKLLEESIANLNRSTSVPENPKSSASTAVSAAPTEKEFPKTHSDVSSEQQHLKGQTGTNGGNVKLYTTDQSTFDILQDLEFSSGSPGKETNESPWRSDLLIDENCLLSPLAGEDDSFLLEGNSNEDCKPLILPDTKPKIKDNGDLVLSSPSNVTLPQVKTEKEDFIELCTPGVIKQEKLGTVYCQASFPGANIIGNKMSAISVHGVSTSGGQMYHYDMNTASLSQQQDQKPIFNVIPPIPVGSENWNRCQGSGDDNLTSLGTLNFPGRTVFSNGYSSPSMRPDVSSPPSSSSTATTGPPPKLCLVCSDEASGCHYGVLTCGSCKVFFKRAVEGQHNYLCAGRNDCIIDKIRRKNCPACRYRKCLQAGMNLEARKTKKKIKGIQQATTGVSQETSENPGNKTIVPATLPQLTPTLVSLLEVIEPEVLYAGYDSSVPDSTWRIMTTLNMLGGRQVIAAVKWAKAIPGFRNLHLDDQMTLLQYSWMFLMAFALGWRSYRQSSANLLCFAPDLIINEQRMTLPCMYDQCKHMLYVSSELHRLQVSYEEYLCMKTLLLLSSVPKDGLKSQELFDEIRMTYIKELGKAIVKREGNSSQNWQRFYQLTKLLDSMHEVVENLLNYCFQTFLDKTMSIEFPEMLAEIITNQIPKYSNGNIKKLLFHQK
In short: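 CHO-K1 cells stably expressing nuclear-localized β-gal enzyme acceptor and GR fused C-terminally to the enzyme donor fragment; ligand-driven nuclear translocation restores β-gal by complementation. Compounds titrated up to 46 uM final, 2 h at 37 °C; luminescence read.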

[6] = target: Mitogen-activated protein kinase 10 (Mus musculus) (UniProt Q61831); test: JNK3 AlphaScreen Assay (AID 530); conditions: JNK3 lysate, c-Jun phosphorylation; series mostly up to 57.1 µM;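 also: kinase came from lysate of stimulated human HepG2 cells; signal reports phosphorylation of biotinylated GST-cJun 1-79 at Ser73 with 10 µM ATP; % is scaled to controls: 0 for no effect and ±100 for the full control effect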
In short: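 Inhibitors reduce antibody binding to phosphorylated biotin-cJun, lowering AlphaScreen luminescence. Lysates from HepG2 cells pre-activated by IL-1beta plus TNF-alpha supplied JNK3; compounds were titrated.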

[7] = target: 3',5'-cyclic-AMP phosphodiesterase 4B (Homo sapiens) (UniProt Q07343); test: qHTS Assay for Inhibitors of PDE-IV (AID 607; active = well fitted activation curve with a large enough effect in the main read-out, with a control signal flat, not every such curve was filed as active; also: % of control where 0% means no effect); conditions: HEK293 ACTOne CNG channel cells, membrane potential fluorescence; series mostly up to 22.9 µM
3',5'-cyclic-AMP phosphodiesterase 4B (Homo sapiens), sequence (Q07343 whole entry, looked up): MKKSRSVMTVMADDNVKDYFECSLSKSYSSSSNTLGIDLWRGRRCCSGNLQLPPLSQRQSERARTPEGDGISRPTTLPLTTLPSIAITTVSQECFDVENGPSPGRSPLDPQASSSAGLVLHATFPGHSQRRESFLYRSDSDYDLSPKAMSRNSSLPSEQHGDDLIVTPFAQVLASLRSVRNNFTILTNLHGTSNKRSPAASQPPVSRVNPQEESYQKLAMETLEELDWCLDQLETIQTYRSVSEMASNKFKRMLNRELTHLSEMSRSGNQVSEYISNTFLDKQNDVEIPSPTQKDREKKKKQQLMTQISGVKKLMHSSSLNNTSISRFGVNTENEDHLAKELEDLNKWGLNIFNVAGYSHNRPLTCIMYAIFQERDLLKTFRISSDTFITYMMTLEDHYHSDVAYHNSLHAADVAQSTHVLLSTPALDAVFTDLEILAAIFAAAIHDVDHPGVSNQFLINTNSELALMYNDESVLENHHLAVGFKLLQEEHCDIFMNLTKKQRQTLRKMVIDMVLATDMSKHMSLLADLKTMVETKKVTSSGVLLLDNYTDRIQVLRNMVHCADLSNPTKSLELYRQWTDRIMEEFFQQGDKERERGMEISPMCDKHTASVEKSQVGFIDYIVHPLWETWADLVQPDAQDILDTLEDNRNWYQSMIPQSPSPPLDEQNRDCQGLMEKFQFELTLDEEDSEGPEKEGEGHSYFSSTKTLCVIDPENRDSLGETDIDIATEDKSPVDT
In short: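 The readout is membrane depolarisation from a cAMP-sensing CNG channel, detected with a potential dye at ex 535/em 590. Cells were HEK293-derived (endogenous PDE-IV) at 1000 cells/well, titrated up to 22.9 uM final.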

[8] = qHTS Assay for Lipid Storage Modulators (AID 1519; calls by dose curve); conditions: Drosophila S3 cells, BODIPY lipid droplet/cell ratio, laser cytometry, cells loaded with oleic acid; for activity change, negative = inhibition: at 57.5 µM (top of the series)
In short: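 Cells seeded at 5,000 per well were treated with compounds over a concentration series and loaded with oleic acid (400 uM, as added). Lipid droplet fluorescence (488 nm excitation, 500-530 nm channel) was read by laser-scanning cytometry and normalized to 20 uM Triacsin C.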

[9] = Primary qHTS for small molecule stabilizers of the endoplasmic reticulum resident proteome: Secreted ER Calcium Modulated Protein (SERCaMP) assay (AID 1508630; active = well fitted curve in the direction sought with a large enough effect; an effect the other way counts as inactive or inconclusive; also: % is scaled to controls: 0 for no effect and ±100 for the full control effect); conditions: SH-SY5Y GLuc-SERCaMP (Gaussia luciferase released on ER calcium loss) secretion, thapsigargin, luminescence; series mostly up to 38.4 µM
In short: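 GLuc-SERCaMP-expressing SH-SY5Y cells, pretreated 16 h with compound, are challenged with thapsigargin to empty ER calcium stores; after 4 h, coelenterazine is added directly to the medium and luminescence is imaged.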

[10] = target: Cytochrome P450 3A4 (Homo sapiens) (UniProt P08684); test: qHTS Assay for Inhibitors and Substrates of Cytochrome P450 3A4 (AID 884; active = well fitted curve in the direction sought with a large enough effect; an effect the other way counts as inactive or inconclusive; also: % is scaled to controls: 0 for no effect and ±100 for the full control effect; nearly all actives have a fitted effect of over 50% in size); conditions: recombinant CYP3A4, Luciferin-PPXE luminescence; series mostly up to 57.1 µM
Cytochrome P450 3A4 (Homo sapiens), sequence (P08684 whole entry, looked up): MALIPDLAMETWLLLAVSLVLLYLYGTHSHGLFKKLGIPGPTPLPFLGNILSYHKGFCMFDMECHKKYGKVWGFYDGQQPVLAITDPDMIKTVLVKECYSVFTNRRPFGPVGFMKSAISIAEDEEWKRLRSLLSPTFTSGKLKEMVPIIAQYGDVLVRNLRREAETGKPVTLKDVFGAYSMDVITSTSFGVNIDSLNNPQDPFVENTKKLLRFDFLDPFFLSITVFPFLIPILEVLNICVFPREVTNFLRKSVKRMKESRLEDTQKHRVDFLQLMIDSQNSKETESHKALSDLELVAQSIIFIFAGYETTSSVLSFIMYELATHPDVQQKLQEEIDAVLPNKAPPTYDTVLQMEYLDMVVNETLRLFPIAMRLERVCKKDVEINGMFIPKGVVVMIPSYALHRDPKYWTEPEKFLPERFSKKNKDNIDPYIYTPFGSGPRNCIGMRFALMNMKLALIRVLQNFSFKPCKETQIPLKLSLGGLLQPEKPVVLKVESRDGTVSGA
In short: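 20 nM human CYP3A4 with 25 uM Luciferin-PPXE (at KM) in 200 mM KPO4, preincubated 10 min with compound; NADPH regeneration started a 60 min RT reaction. Luciferin detected by luminescence, normalized to 57 uM ketoconazole as full inhibition.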

[11] = qHTS Assay for Identification of Small Molecule Agonists for Hypoxia Response Element Signaling Pathway (AID 914; active = well fitted activation curve with a large enough effect in the signal ratio, with a control signal flat, not every such curve was filed as active; the % refers to the signal ratio; also: % of control where 0% means no effect); conditions: ME-180 (cervical carcinoma) HRE-bla reporter, beta-lactamase ratio, CoCl2, 17 h; activation: stronger effect = higher value
In short: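 Positive modulation of EC50 CoCl2-induced hypoxia response element signaling is measured in ME-180 cells with a beta-lactamase reporter. Compounds are titrated, incubation runs 17 hours, and %Activity derives from the blue/green ratio.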

[12] = target: Cytochrome P450 3A4 (Homo sapiens) (UniProt P08684); test: qHTS Assay for Activators of Cytochrome P450 3A4 (AID 885; active = well fitted curve in the direction sought with a large enough effect; an effect the other way counts as inactive or inconclusive; also: nearly all actives have a fitted effect of over 65% in size; also: potency is read from the fitted curve at half-maximal effect); conditions: recombinant CYP3A4, Luciferin-PPXE luminescence, 60 min; series mostly up to 57.1 µM
In short: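 Steps: enzyme/substrate mix dispensed; compound added, 10 min RT; NADPH regeneration solution added, 60 min RT; luciferin detection buffer stops reaction; 20 min later luminescence measured.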

[13] = target: Cytochrome P450 2D6 (Homo sapiens) (UniProt P10635); test: qHTS Assay for Inhibitors and Substrates of Cytochrome P450 2D6 (AID 891; active = well fitted curve in the direction sought with a large enough effect; an effect the other way counts as inactive or inconclusive; also: potency is read from the fitted curve at half-maximal effect; nearly all actives have a fitted effect of over 60% in size); conditions: recombinant CYP2D6, luciferin-ME EGE luminescence; series mostly up to 57.1 µM
Cytochrome P450 2D6 (Homo sapiens), sequence (P10635 whole entry, looked up): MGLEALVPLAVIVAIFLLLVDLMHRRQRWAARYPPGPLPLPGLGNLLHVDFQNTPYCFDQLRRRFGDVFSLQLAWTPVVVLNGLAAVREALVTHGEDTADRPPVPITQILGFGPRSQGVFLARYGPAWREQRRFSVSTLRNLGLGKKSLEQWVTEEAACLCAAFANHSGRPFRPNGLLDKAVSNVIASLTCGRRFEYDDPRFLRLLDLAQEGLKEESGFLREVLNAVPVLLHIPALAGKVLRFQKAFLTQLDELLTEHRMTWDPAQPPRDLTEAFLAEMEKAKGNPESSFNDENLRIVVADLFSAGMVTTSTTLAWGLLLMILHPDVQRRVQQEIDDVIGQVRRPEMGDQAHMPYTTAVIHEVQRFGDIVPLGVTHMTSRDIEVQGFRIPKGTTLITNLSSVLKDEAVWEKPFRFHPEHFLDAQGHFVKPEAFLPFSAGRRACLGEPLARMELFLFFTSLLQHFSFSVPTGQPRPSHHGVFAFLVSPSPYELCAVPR
In short: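 Human CYP2D6 (5 nM) with 30 uM Luciferin-ME EGE (at Km) in 100 mM KPO4, compound preincubated 10 min, then NADPH regeneration system for 60 min at room temperature. Luciferin read by luminescence; normalized to 1.43 uM quinidine.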

[14] = measured here: cell count channel max response
[15] = measured here: lipid channel max response

Structure (SMILES) | Potency [1] | activity change, negative = inhibition [2] | activity change, negative = inhibition [3] | activity, negative = inhibition [4] | Potency [5] | Potency [6] | Potency [7] | activity change, negative = inhibition [8] | max response [8, 14] | max response [8, 15] | outcome [9] | Potency [10] | activation [11] | Potency [12] | Potency [13]
O=C(Nc1cccc(F)c1)N1CC[C@@]2(CCCN(C(=O)c3csnn3)C2)C1 | > 11.4 µM (inactive) | -13.9% (inactive) | 20.4% (inactive) | -1.73% (inactive) | > 46 µM (inactive) | inactive | inactive | 3.72% (inactive) | 12.5% | 18.5% | inactive | – | – | – | –
COc1ccc(C(=O)N2CCC3(CC2)CCN(c2ccccc2)CC3)cc1 | > 11.4 µM (inactive) | -11.8% (inactive) | 1.53% (inactive) | -8.92% (inactive) | > 46 µM (inactive) | inactive | inactive | 4.37% (inactive) | 9.05% | 17.4% | inactive | inactive | -13.6% (inactive) | – | –
O=C(Nc1cccc(F)c1)N1CC2(CCN(C(=O)c3cccc(F)c3)CC2)C1 | > 11.4 µM (inactive) | -21.6% (inactive) | 22.7% (inactive) | -4.12% (inactive) | > 46 µM (inactive) | inactive | inactive | 1.48% (inactive) | 1.76% | 6.4% | inactive | – | – | – | –
CS(=O)(=O)N1CCC2(CC1)CN(C(=O)Nc1cccc(F)c1)C2 | > 11.4 µM (inactive) | 0.393% (inactive) | 3.65% (inactive) | 13.3% (inactive) | > 46 µM (inactive) | inactive | inactive | 5.56% (inactive) | 15.2% | 24.9% | inactive | – | – | – | –
N#Cc1cccc(NC(=O)N2CC3(CCN(C(=O)c4cccc(F)c4)CC3)C2)c1 | > 11.4 µM (inactive) | -1.48% (inactive) | 8.8% (inactive) | -8.78% (inactive) | > 46 µM (inactive) | inactive | inactive | 4.13% (inactive) | 17% | 25.1% | inactive | inactive | – | 10 µM (active) | –
COc1ccc(C(=O)N2CCC[C@@]3(CCN(CC(C)C)C3)C2)cc1 | > 11.4 µM (inactive) | -12.8% (inactive) | -2.79% (inactive) | -10.6% (inactive) | > 46 µM (inactive) | inactive | inactive | 2.82% (inactive) | 8.22% | 13.2% | inactive | – | – | inactive | –
Cn1cccc1C(=O)N1CCC[C@@]2(CCN(C(=O)Nc3cccc(F)c3)C2)C1 | > 11.4 µM (inactive) | -5.32% (inactive) | 4.03% (inactive) | 5.29% (inactive) | > 46 µM (inactive) | inactive | inactive | 4.9% (inactive) | 9.75% | 17.3% | inactive | – | – | – | –
CS(=O)(=O)N1CCC2(CC1)CN(Cc1ccccc1)C2 | > 11.4 µM (inactive) | -4.28% (inactive) | -8.71% (inactive) | -7.57% (inactive) | > 46 µM (inactive) | inactive | inactive | 3.83% (inactive) | 6.73% | 15% | inactive | – | – | – | –
CC(C)NC(=O)N1CC2(CCN(C(=O)c3cc(C(F)(F)F)cc(C(F)(F)F)c3)CC2)C1 | > 11.4 µM (inactive) | -16.3% (inactive) | 6.43% (inactive) | -11.9% (inactive) | > 46 µM (inactive) | inactive | inactive | 0.828% (inactive) | 11% | 13.7% | inactive | – | – | – | 0.251 µM (active)
O=C(Nc1ccccc1)N1CC2(CCN(S(=O)(=O)c3ccccc3)CC2)C1 | > 11.4 µM (inactive) | -1.41% (inactive) | 16.1% (inactive) | -2.14% (inactive) | > 46 µM (inactive) | inactive | inactive | -5.83% (inactive) | 0.332% | -5.36% | inactive | – | -12.4% (inactive) | – | –
Cc1noc(C)c1C(=O)N1CCC[C@@]2(CCN(C(=O)Nc3ccccc3)C2)C1 | > 11.4 µM (inactive) | -22.6% (inactive) | 19.8% (inactive) | -2.21% (inactive) | > 46 µM (inactive) | inactive | inactive | 3.24% (inactive) | 3.75% | 7.38% | inactive | – | – | inactive | –
CC(=O)N1CCC2(CCCN(Cc3cc(C(F)(F)F)cc(C(F)(F)F)c3)C2)CC1 | > 11.4 µM (inactive) | 7.77% (inactive) | 23.8% (inactive) | -2.82% (inactive) | > 46 µM (inactive) | inactive | inactive | 4.05% (inactive) | 1.79% | 9.32% | inactive | – | – | inactive | –
COCC(=O)N1CCC2(CCCN(c3ccc(-c4ccccc4)cc3)C2)CC1 | > 11.4 µM (inactive) | -7.31% (inactive) | 3.92% (inactive) | -7.13% (inactive) | > 46 µM (inactive) | inactive | inactive | -5.34% (inactive) | 18.5% | 14.9% | inactive | – | – | – | –
COC(=O)N1CCC2(CCN(C(=O)Nc3cccc(C#N)c3)CC2)CC1 | > 11.4 µM (inactive) | -20.7% (inactive) | 4.12% (inactive) | 7.14% (inactive) | > 46 µM (inactive) | inactive | inactive | -0.883% (inactive) | 12.6% | 14% | inactive | – | – | – | –
